The supplement of paper PMC11732987, “Enantioselective OTUD7B fragment discovery through chemoproteomics screening and high-throughput optimisation” (Communications Chemistry, 2025)

Columns and labels:
Assay in all cases: log2 ratio of Biotin-Ahx-Ub-VS probe labelling (fragment/DMSO); higher = less target engagement (more negative = stronger competition), active = hit call of the paper (q ≤ 0.05, log2 ratio ≤ -1)
Conditions in all cases: compound concentration: 200 uM; treatment time: 3 h
USP19 = molecular target: T1, USP19 (UniProt O94966)
T1 sequence (whole entry): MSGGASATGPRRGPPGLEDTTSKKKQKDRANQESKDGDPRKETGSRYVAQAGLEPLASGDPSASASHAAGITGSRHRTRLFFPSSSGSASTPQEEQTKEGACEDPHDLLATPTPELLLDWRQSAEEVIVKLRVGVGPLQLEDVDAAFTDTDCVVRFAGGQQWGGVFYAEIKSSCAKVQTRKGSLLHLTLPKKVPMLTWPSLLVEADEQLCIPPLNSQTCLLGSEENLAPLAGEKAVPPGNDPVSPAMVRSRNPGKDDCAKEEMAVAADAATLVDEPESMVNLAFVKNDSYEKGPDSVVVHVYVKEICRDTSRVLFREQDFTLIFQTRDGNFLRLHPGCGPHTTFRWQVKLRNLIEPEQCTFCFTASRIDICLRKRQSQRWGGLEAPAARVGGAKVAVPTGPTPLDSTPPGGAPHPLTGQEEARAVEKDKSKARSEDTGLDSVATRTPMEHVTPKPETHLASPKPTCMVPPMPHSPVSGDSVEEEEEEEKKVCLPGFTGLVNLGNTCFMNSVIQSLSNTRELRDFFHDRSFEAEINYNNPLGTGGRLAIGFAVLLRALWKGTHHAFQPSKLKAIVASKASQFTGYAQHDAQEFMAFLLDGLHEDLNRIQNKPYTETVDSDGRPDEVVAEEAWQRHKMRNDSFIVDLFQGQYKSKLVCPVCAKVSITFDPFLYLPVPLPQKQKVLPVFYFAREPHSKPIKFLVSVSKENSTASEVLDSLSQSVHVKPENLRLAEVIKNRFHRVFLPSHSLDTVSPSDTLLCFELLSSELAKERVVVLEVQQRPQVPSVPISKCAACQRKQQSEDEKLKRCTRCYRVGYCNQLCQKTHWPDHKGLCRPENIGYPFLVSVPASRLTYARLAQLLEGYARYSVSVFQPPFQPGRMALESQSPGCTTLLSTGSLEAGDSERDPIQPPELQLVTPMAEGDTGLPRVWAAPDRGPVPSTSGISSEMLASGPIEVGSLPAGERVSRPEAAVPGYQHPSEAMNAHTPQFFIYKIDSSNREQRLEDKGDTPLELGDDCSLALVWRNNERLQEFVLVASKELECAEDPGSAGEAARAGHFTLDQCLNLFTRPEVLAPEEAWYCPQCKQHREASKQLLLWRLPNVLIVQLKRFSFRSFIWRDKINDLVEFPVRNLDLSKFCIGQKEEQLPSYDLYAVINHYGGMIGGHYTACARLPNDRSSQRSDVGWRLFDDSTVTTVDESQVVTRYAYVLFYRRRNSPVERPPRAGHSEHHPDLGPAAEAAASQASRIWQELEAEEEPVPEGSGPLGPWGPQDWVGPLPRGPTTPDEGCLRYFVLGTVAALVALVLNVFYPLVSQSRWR
In short: (§1)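 Each value is an average log2 ratio of fragment to vehicle, tested by unpaired t-test. The underlying Spectronaut label-free quantities were global-median-normalised, and only proteins with ≥2 unique peptides were included. Triplicate HEK293T lysate samples (495 µg) were exposed to fragment at 200 µM or vehicle for 3 h, then to Biotin-Ahx-Ub-VS at 0.5 µM final for 1 h, before NeutrAvidin enrichment of labelled DUBs, LysC and trypsin digestion, and diaPASEF LC-MS/MS.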

USP22 = molecular target: T2, USP22 (UniProt Q9UPT9)
T2 sequence (whole entry): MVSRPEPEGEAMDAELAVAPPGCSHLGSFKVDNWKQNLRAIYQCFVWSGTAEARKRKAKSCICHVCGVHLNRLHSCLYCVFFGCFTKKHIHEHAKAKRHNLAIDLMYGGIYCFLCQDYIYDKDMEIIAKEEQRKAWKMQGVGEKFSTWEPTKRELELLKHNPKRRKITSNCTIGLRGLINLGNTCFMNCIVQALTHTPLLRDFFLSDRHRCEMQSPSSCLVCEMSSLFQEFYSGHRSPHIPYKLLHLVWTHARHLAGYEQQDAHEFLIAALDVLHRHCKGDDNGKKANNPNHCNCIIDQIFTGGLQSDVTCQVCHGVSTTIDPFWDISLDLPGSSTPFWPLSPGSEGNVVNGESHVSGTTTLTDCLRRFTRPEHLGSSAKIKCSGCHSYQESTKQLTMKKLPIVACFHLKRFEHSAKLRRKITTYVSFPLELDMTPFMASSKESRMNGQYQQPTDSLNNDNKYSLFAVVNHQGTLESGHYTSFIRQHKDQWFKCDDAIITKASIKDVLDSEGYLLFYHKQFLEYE
In short: as §1

USP24 = USP24 (UniProt Q9UPU5)
In short: as §1

USP25 = molecular target: T3, USP25 (UniProt Q9UHP3)
T3 sequence (whole entry): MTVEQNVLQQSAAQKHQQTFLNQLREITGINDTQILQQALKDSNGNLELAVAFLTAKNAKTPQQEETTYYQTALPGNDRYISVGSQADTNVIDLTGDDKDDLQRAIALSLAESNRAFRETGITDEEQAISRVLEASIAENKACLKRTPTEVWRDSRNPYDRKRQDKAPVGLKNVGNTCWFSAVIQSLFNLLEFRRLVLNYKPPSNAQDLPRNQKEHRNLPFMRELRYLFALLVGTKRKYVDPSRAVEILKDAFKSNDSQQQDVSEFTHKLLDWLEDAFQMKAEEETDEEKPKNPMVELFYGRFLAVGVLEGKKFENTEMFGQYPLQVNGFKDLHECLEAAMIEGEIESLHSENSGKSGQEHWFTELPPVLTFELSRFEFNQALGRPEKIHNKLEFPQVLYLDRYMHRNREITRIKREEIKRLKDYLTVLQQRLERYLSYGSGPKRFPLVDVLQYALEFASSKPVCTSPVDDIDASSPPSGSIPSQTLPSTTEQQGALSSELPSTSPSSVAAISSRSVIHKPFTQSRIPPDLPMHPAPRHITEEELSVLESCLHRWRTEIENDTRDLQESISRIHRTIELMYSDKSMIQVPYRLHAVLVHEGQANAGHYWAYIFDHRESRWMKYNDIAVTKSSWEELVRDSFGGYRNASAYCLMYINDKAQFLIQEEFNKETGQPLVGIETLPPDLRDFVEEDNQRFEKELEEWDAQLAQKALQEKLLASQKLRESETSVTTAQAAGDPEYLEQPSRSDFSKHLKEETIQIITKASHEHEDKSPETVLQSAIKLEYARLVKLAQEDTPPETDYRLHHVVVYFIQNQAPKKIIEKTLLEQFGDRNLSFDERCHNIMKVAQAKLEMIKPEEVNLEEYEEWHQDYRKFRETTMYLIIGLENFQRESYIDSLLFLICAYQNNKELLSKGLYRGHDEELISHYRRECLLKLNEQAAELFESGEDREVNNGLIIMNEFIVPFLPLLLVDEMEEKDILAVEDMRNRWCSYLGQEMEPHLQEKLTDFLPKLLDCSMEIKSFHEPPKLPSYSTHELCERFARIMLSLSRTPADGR
In short: as §1

USP28 = molecular target: T4, USP28 (UniProt Q96RU2)
T4 sequence (whole entry): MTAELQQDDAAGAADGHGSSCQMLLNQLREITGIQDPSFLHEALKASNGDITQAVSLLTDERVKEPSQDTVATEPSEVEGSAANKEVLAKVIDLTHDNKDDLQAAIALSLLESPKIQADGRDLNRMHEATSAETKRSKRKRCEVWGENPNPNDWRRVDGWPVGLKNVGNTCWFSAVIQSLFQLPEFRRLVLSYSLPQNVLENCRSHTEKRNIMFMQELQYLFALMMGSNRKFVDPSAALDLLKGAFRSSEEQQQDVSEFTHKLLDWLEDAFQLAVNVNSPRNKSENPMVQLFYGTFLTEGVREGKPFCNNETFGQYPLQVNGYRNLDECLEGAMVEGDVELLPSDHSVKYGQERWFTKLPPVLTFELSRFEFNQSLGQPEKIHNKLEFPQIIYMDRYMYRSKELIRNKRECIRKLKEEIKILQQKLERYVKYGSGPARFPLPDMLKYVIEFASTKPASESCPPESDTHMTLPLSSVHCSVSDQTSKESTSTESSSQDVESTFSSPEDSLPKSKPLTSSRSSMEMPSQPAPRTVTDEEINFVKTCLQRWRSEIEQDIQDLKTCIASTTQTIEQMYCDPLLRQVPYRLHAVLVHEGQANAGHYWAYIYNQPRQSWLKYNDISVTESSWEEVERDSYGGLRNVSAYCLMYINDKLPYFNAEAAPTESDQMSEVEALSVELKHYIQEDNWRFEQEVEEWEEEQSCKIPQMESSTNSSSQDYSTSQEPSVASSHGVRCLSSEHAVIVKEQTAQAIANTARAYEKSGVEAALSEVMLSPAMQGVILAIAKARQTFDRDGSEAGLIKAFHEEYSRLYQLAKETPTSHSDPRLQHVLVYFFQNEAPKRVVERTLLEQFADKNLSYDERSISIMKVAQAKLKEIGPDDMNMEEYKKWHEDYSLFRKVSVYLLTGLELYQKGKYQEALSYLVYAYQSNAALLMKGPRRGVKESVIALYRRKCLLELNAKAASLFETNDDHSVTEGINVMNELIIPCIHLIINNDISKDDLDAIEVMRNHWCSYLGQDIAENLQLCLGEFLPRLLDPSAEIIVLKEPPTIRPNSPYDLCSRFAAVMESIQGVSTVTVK
In short: as §1

Measured: log2 ratio of Biotin-Ahx-Ub-VS probe labelling

USP24, sequence (Q9UPU5 whole entry): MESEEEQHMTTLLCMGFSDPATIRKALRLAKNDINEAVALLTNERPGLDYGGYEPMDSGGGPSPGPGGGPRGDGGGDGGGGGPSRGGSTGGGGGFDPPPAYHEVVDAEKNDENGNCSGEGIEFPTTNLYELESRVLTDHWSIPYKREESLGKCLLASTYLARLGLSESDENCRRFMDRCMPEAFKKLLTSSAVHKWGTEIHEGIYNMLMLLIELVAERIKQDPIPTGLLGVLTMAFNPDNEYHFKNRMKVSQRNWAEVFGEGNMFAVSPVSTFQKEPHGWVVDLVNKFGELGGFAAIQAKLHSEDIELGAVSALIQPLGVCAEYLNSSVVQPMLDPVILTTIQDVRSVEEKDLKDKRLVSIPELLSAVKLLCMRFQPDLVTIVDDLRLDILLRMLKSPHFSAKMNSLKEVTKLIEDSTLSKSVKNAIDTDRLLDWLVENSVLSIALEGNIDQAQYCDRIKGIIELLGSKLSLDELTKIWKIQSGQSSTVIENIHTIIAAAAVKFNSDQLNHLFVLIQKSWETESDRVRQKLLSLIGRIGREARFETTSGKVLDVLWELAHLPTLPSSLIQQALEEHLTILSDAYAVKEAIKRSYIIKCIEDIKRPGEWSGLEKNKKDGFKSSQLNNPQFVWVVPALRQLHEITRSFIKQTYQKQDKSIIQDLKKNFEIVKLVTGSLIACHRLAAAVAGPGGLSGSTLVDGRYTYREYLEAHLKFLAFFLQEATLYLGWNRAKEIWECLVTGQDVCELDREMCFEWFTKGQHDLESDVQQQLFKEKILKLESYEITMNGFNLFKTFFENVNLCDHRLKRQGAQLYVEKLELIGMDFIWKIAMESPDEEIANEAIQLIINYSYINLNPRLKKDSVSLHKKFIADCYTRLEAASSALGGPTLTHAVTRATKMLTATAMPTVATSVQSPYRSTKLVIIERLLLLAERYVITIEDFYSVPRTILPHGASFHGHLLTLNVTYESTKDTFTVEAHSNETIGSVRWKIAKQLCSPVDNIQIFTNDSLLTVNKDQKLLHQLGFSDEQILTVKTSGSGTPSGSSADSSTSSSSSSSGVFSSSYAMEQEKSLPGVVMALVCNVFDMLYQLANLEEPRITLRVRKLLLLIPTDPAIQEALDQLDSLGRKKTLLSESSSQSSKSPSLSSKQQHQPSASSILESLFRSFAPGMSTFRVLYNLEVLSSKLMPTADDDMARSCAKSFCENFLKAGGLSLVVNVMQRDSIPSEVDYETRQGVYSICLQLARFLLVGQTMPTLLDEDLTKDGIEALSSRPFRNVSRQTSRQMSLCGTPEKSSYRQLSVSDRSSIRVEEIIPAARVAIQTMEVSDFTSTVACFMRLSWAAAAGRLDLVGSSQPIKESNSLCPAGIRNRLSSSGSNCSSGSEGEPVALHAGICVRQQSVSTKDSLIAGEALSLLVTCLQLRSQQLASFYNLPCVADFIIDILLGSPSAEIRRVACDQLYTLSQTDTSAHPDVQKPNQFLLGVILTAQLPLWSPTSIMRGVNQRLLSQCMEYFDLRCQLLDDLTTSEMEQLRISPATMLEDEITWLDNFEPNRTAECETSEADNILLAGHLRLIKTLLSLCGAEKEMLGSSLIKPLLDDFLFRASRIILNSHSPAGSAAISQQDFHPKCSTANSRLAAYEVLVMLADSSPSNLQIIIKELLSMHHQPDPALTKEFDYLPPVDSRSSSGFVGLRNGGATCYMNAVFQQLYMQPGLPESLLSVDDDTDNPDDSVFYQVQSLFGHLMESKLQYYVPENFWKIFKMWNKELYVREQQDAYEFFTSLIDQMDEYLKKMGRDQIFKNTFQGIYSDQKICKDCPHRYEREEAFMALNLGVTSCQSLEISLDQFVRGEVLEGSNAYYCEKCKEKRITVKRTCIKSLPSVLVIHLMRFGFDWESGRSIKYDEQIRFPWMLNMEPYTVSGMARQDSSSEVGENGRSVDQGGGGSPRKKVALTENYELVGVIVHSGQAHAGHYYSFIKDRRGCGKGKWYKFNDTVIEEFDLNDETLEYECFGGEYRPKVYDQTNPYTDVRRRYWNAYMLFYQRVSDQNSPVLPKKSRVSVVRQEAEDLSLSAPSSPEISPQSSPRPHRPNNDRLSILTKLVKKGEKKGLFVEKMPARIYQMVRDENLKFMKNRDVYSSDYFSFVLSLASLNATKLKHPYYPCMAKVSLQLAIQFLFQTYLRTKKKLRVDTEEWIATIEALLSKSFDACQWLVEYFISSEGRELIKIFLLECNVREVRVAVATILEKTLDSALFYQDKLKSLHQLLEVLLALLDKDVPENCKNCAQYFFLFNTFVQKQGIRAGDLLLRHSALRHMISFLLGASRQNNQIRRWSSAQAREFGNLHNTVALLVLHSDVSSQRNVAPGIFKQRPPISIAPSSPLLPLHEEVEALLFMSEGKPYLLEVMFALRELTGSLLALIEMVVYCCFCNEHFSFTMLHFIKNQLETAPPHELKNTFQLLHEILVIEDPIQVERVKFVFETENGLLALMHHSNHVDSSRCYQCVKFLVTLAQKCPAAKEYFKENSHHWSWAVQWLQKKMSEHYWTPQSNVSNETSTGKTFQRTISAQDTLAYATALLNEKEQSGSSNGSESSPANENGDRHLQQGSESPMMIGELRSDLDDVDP

CC1CCc2onc(CNC(=O)CCl)c2C1 (stereo not given)
inactive: USP19 0.0516 | USP22 0.192 | USP24 0.0469 | USP25 0.00198 | USP28 -0.19
